Assay results as given in PubChem BioAssay (NCATS).
Inconclusive results are not listed. Calls of active or inactive are those of the source. Calls come from the whole dose curve; as a rule, active = well fitted curve in the direction sought with a large enough effect; inconclusive = small, poorly fitted or top-dose-only effect, or another doubt; inactive = no such curve, though single readings can be large or run the other way.

Experiment: Dual reporter qHTS for antagonist of Pregnane X Receptor (hPXR) against the NCATS DSHEA and TCM libraries: Fluorescence Readout (AID 1920061); note: 0% is about no effect
Settings: PXR dual reporter cells, antagonist mode; series mostly up to 40 µM; activity change, negative = inhibition: at the top concentration
Excerpt: Assay Development and Screening Technology Laboratory (ADST)
National Center for Advancing Translational Sciences (NCATS), Rockville, MD
National Institute of Health (NIH), Bethesda, Maryland
Dietary Supplements and Natural Products have minor oversight of their safety and efficacy. We assembled a collection of Dietary Supplements and Natural Products (DSNP) as well as Traditional Chinese Medicinal (TCM) Plant extracts, which were screened against an in vitro panel of assays, including a liver cytochrome p450 enzyme panel, CAR/PXR signaling pathways, and P-gp transporter assays, to assess their activity. This pipeline facilitated the interrogation of Natural Product-Drug Interaction (NaPDI) through prominent metabolizing pathways. In addition, we compared the activity profiles of the DSNP/TCM substances with those of an approved drug collection. Many of the approved drugs have well-annotated mechanisms of action (MOA) while the MOAs for most of the DSNP and TCM samples remain unknown. Based on the premise that compounds with similar activity profiles tend to share similar targets or MOA, we clustered the library activity profiles to identify overlap with the NCATS Pharmaceutical Collection to predict the MOAs of the DSNP/TCM substances. Overall, we highlight four significant bioactivity profiles (measured by p-values) as examples of this prediction. To assess broad cytotoxicity, we employed screening against a HepG2 cell line. In addition, transporter-mediated drug interactions are utilized in the characterization of DDIs using a P-glycoprotein (P-gp) assays. To profile potential P-gp activity, a differential cell viability was measured against two cell lines: a parental KB-3-1 human cervical adenocarcinoma cell line and the drug-resistant subline KB-8-5-11 that overexpresses P-gp.
To this end, we profiled both collections for potential CAR and/or PXR activity, employing a previously published 1536-well qHTS assay.
[1] Lee TD, et al. A High-Throughput Screen of a Library of Therapeutics Identifies Cytotoxic Substrates of P-glycoprotein. Mol Pharmacol. Nov 2019;96(5):629-640. doi:10.1124/mol.119.115964
For PXR luciferase reporter gene assays, we used hPXR-LucHepG2cells provided by Dr. Taosheng Chen (Department of Chemical Biology and Therapeutics, St. Jude Children's Research Hospital). Cells were cultured in EMEM supplemented with 10% fetal bovine serum, 100U/mL penicillin and 100ug/mL streptomycin, and 500ug/mL of geneticin.
PROTOCOL TABLE (as described by Inglese J, Shamu CE and Guy RK. 2007)
SEQUENCE No. (e.g., 1, 2, 3, etc.); PARAMETER (e.g., Cells, Incubation, Reagent, etc.); VALUE; DESCRIPTION.
1; Cells; 5 uL; hPXR-LucHepG2; white solid-bottom Greiner plate.
2; Incubation; 5h; 37C, 95% humidity, 5% CO2
3; Compounds and control; 23 nL; Kalypsis pintool (Wako USA).
4; Reagent; 1uL; rifampicin (RIF) in the antagonist mode.
6; Reagent; 1 uL; CellTiter-Fluor detection reagent.
7; Incubation; 1 hr; 37C, 5% CO2.
8; Read; Fluorescence; ViewLux plate reader.
9; Reagent; 4 uL; ONE-Glo Luciferase detection reagent.
10; Incubation; 30 min; room temperature.
11; Read; Luminescence; ViewLux plate reader.
NOTES (numbers refer to Sequence numbers above)
1. Briefly, 5uL of hPXR-LucHepG2 cells in phenol red-free DMEM containing 5% charcoal-stripped FBS, 1 mM sodium pyruvate (Invitrogen), 2 mM L-glutamine (Invitrogen), and 100 U/mL penicillin and 100ug/mL streptomycin were dispensed using a BioRAPTR FRD at 4 x 10^5cells/mL (2000cells/well) in tissue culture-treated 1536-well white assay plates (GreinerBio-One).
2. Plates were incubated for 5h at 37C, 95% humidity, and 5% CO2 to allow for cell attachment.
3. Compounds (final concentration for most substances ranged from 15.6 nM to 45.9uM), positive SPA70 (final concentration range of 2.8 nM to 92uM for the antagonist mode), and cytotoxicity control tetraoctyl ammonium bromide (final concentration of 92uM) were transferred (23 nL) via pintool (Wako Automation).
4-5. […]

Structure (SMILES)	activity change, negative = inhibition
O=C(O)CC(O)(C(=O)O)C(O)C(=O)O (stereo not given)	1.92% (inactive)
COc1ccc(-c2coc3cc(O[C@@H]4O[C@H](CO)[C@@H](O)[C@H](O)[C@H]4O)ccc3c2=O)cc1	15.1% (inactive)
CC(C)[C@H](C)CC[C@@H](C)[C@H]1CC[C@H]2[C@@H]3CC=C4C[C@@H](O)CC[C@]4(C)[C@H]3CC[C@]12C	12.2% (inactive)
O=Cc1ccccc1O	6.75% [at 68.2 µM] (inactive)
CC1=CC[C@H](C(C)C)C=C1	-0.776% [at 68.2 µM] (inactive)
CCCCCC/C=C\CCCCCCCC(=O)O	2.34% (inactive)
O=C(O[C@@H]1Cc2c(O)cc(O)cc2O[C@@H]1c1ccc(O)c(O)c1)c1cc(O)c(O)c(O)c1	4.46% (inactive)
CC1(C)C2CCC1(C)C(O)C2 (stereo not given)	7.35% (inactive)
CC12CC3(O)OC(O1)C1(COC(=O)c4ccc(O)cc4)C3CC21OC1OC(CO)C(O)C(O)C1O (stereo not given)	7.99% (inactive)
C=C(C)[C@H]1CC=C(CO)CC1	8.68% (inactive)
Oc1cc(O)c2c(c1)O[C@@H](c1cc(O)c(O)c(O)c1)[C@H](O)C2	-17.1% (inactive)
O=C(/C=C/c1ccc(O)c(O)c1)O[C@H]1[C@H](O)C[C@](O)(C(=O)O)C[C@H]1OC(=O)/C=C/c1ccc(O)c(O)c1	-7.51% (inactive)
O=c1c(O[C@@H]2O[C@H](CO)[C@H](O)[C@H](O)[C@H]2O)c(-c2ccc(O)c(O)c2)oc2cc(O)cc(O)c12	-16% (inactive)
C=C1C[C@@]23CC[C@H]4[C@](C)(CCC[C@]4(C)C(=O)O[C@@H]4O[C@H](CO)[C@@H](O)[C@H](O)[C@H]4O)[C@@H]2CC[C@]1(O[C@H]1O[C@@H](CO)[C@H](O)[C@@H](O)[C@@H]1O)C3	4.46% (inactive)
COc1cc(/C=C/c2ccccc2)oc(=O)c1	4.61% (inactive)
CN(CC(=O)O)C(=N)N	5.57% [at 121 µM] (inactive)
CC1(C)CC[C@]2(C(=O)O)CC[C@]3(C)C(=CCC4[C@@]5(C)CC[C@@H](O)C(C)(C)C5CC[C@]43C)C2C1 (stereo not given in full)	-27.8% (inactive)
C[C@@H]1OC(O[C@H]2[C@H](O)[C@@H](O)[C@H](OC[C@H]3O[C@@H](OC(=O)[C@]45CCC(C)(C)C[C@@H]4C4=CCC6[C@@]7(C)CC[C@H](OC8OC[C@H](O)[C@H](O)[C@H]8OC8O[C@@H](C)[C@H](O)[C@@H](O)[C@H]8O)[C@@](C)(CO)C7CC[C@@]6(C)[C@]4(C)CC5)[C@H](O)[C@@H](O)[C@@H]3O)O[C@@H]2CO)[C@H](O)[C@H](O)[C@H]1O (stereo not given in full)	8.91% (inactive)
O=c1cc(-c2ccc(O)cc2)oc2cc(O[C@@H]3O[C@H](CO)[C@@H](O)[C@H](O)[C@H]3O[C@@H]3OC[C@](O)(CO)[C@H]3O)cc(O)c12	1.61% (inactive)
CC(C)=CCC[C@](C)(OC1OC(COC2OCC(O)C(O)C2O)C(O)C(O)C1O)[C@H]1CC[C@]2(C)[C@@H]1[C@H](O)C[C@@H]1[C@@]3(C)CC[C@H](OC4OC(CO)C(O)C(O)C4OC4OC(CO)C(O)C(O)C4O)C(C)(C)[C@@H]3CC[C@]12C (stereo not given in full)	14% (inactive)

Structure (SMILES)	activity change, negative = inhibition
C=CCc1ccc(OC)c(OC)c1	7.58% (inactive)
CCCCCCCCCCCCCC(=O)O	1.61% (inactive)
O=C(OC[C@H]1O[C@@H](OC(=O)c2cc(O)c(O)c(O)c2)[C@H](OC(=O)c2cc(O)c(O)c(O)c2)[C@@H](OC(=O)c2cc(O)c(O)c(O)c2)[C@@H]1O)c1cc(O)c(O)c(O)c1	10.3% [at 22 µM] (inactive)
CCCCCC/C=C/CCCCCCCCCC(=O)O	12.5% (inactive)
C=C1C[C@@]23CC[C@H]4[C@@](C)(CCC[C@@]4(C)C(=O)O[C@@H]4O[C@H](CO)[C@@H](O)[C@H](O)[C@H]4O[C@@H]4O[C@H](CO)[C@@H](O)[C@H](O)[C@H]4O)[C@@H]2CC[C@]1(O[C@@H]1O[C@H](CO)[C@@H](O)[C@H](O)[C@H]1O[C@@H]1O[C@H](CO)[C@@H](O)[C@H](O)[C@H]1O)C3	15.7% (inactive)
O=C(O)[C@H]1O[C@@H](Oc2c(-c3ccc(O)c(O)c3)oc3cc(O)cc(O)c3c2=O)[C@H](O)[C@@H](O)[C@@H]1O	2.9% (inactive)
C=C(C)C1CC=C(C)C(O)C1 (stereo not given)	9.1% (inactive)
OCCc1ccc(O)cc1	9.18% [at 68.2 µM] (inactive)
O=C(/C=C/c1ccc(O)c(O)c1)O[C@@H]1C[C@](O)(C(=O)O)C[C@@H](O)[C@H]1O	2.59% (inactive)
C=CC(=C)CCC=C(C)C	10.6% (inactive)
CCCCCCCCCCCCCCCCCCCCCCCCCCCCCCO	2.96% [at 5 µM] (inactive)
O[C@@H]1[C@@H](O)[C@H](OC/C=C/c2ccccc2)O[C@H](CO[C@@H]2OC[C@H](O)[C@H](O)[C@H]2O)[C@H]1O	8.19% (inactive)
CCCCCCCCCCCCCCCCCCCCCC(=O)O	10.9% (inactive)
CC(=O)OC/C=C/c1ccccc1	9.85% [at 68.2 µM] (inactive)
CCCCC/C=C/C/C=C/CCCCCCCC(=O)O	8.39% (inactive)
C=C1CC[C@H]2C[C@@H]1C2(C)C	4.53% [at 68.2 µM] (inactive)
C=C(C)C(CC=C(C)C)CC12CC(CC=C(C)C)C(C)(C)C(CC=C(C)C)(C(=O)/C(=C(\O)c3ccc(O)c(O)c3)C1=O)C2=O (stereo not given)	-29.3% (inactive)
CC1=CCC(O)(C(C)C)CC1 (stereo not given)	8.94% [at 68.2 µM] (inactive)
CCCCCCCCCC=O	16% [at 68.2 µM] (inactive)
CCCCC/C=C/C(=O)CCc1ccc(O)c(OC)c1	-15.8% (inactive)
